Results taken from PubChem BioAssay AID1159580 (chemical genetic matrix, 2015).
Values joined by “and” are separate entries in the source; they are usually repeats but may differ in a detail not shown here. Equal entries are not always repeated. Out of some 5,500 compounds screened, about 2,000 (36%) were called active. Not shown: some 18% with an inconclusive outcome. Cut-off read from the data, not from the text of the source: active = normalized growth mostly below about 0.91 (no sharp cut-off); inconclusive = no clear call, values can overlap the other calls; inactive = mostly above about 0.92. The list shows a part of the results.

Assay: chemical genetic growth profiling, strain panel (AID 1159580);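 note: tested at 20 µM; growth read once vehicle control cultures reached saturation at 30 °C; 1 = growth at the plate median or of vehicle wells; lower values mean less growth of the strain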
Details: S. cerevisiae deletion strains, growth OD

Measured: normalized growth

Cc1cc(C(C)(C)C)c(O)c(C(C)(C)C)c1
inactive: locus YAL013W, strain DEP1, active compounds read low 0.985 | locus YAL021C, strain ccr4, active compounds read low 1.04 | locus YAL026C, strain drs2, active compounds read low 0.956 | locus YAL030W, strain snc1, active compounds read low 0.99 | locus YBL061C, strain skt5, active compounds read low 0.943 | locus YBR009C, strain hhf1, active compounds read low 0.91 | locus YBR021W, strain FUR4, active compounds read low 0.997 | locus YBR023C, strain chs3, active compounds read low 0.984 | locus YBR171W, strain sec66, active compounds read low 0.979 | locus YBR229C, strain ROT2, active compounds read low 0.964 | locus YBR231C, strain swc5, active compounds read low 0.921 | locus YBR279W, strain paf1, active compounds read low 0.996 | locus YCL011C, strain gbp2, active compounds read low 0.917 | locus YCL016C, strain dcc1, active compounds read low 0.983 | locus YCL029C, strain bik1, active compounds read low 0.983 | locus YCL061C, strain MRC1, active compounds read low 0.991 | locus YCL069W, strain vba3, active compounds read low 0.99 | locus YCR088W, strain abp1, active compounds read low 0.976 | locus YDL005C, strain med2, active compounds read low 0.975 | locus YDL035C, strain GPR1, active compounds read low 0.947 | locus YDL040C, strain nat1, active compounds read low 0.978 | locus YDL074C, strain BRE1, active compounds read low 0.816 | locus YDL101C, strain DUN1, active compounds read low 0.96 | locus YDL134C, strain PPH21, active compounds read low 0.972 | locus YDL185W, strain tfp1, active compounds read low 0.962 | locus YDL192W, strain arf1, active compounds read low 0.969 | locus YDR001C, strain nth1, active compounds read low 0.978 | locus YDR069C, strain doa4, active compounds read low 0.963 | locus YDR101C, strain arx1, active compounds read low 0.977 | locus YDR137W, strain rgp1, active compounds read low 0.965 | locus YDR150W, strain NUM1, active compounds read low 0.975 | locus YDR159W, strain sac3, active compounds read low 0.959 | locus YDR162C, strain NBP2, active compounds read low 0.859 | locus YDR297W, strain sur2, active compounds read low 0.983 | locus YDR318W, strain mcm21, active compounds read low 0.984 | locus YDR334W, strain swr1, active compounds read low 0.966 | locus YDR335W, strain msn5, active compounds read low 0.989 | locus YDR388W, active compounds read low 0.994 | locus YDR392W, strain spt3, active compounds read low 0.937 | locus YDR502C, strain sam2, active compounds read low 0.952 | locus YEL003W, strain gim4, active compounds read low 0.967 | locus YEL037C, strain rad23, active compounds read low 0.976 | locus YEL061C, strain CIN8 (second series), active compounds read low 0.976 | locus YEL061C, strain CIN8, active compounds read low 0.983 | locus YER015W, strain faa2, active compounds read low 0.937 | locus YER016W, strain bim1, active compounds read low 0.984 | locus YER110C, active compounds read low 1 | locus YER111C, strain swi4, active compounds read low 0.982 | locus YER155C, strain BEM2 (second series), active compounds read low 0.949 | locus YER155C, strain BEM2, active compounds read low 0.986 | locus YER167W, strain BCK2, active compounds read low 0.963 | locus YFR010W, strain ubp6, active compounds read low 0.956 | locus YGL078C, strain dbp3, active compounds read low 0.962 | locus YGL086W, strain mad1, active compounds read low 1 | locus YGL167C, strain pmr1, active compounds read low 0.991 | locus YGL173C, strain kem1, active compounds read low 0.957 | locus YGL227W, strain vid30, active compounds read low 0.989 | locus YGL240W, strain doc1, active compounds read low 0.938 | locus YGL248W, strain PDE1, active compounds read low 0.965 | locus YGL253W, strain hxk2, active compounds read low 0.96 | locus YGR078C, strain PAC10, active compounds read low 0.93 | locus YGR135W, strain pre9, active compounds read low 0.928 | locus YGR229C, strain SMI1, active compounds read low 0.86 | locus YGR252W, strain gcn5, active compounds read low 1.03 | locus YHR013C, strain ard1, active compounds read low 1.1 | locus YHR027C, strain rpn1, active compounds read low 0.955 | locus YHR030C, strain SLT2, active compounds read low 0.996 and 0.877 | locus YHR079C, strain IRE1 (second series), active compounds read low 0.963 | locus YHR079C, strain IRE1, active compounds read low 0.918 | locus YHR094C, strain hxt1, active compounds read low 1 | locus YHR129C, strain ARP1, active compounds read low 0.978 | locus YHR142W, strain chs7, active compounds read low 0.961 | locus YHR200W, strain rpn10, active compounds read low 1 | locus YIL066C, strain RNR3, active compounds read low 0.934 | locus YIL073C, strain SPO22, active compounds read low 0.929 | locus YIL125W, strain kgd1, active compounds read low 0.967 | locus YIR030C, strain dcg1, active compounds read low 0.998 | locus YJL092W, strain hpr5, active compounds read low 0.984 | locus YJL095W, strain BCK1 (second series), active compounds read low 0.979 | locus YJL095W, strain BCK1, active compounds read low 0.903 and 0.934 | locus YJL115W, strain asf1, active compounds read low 0.983 | locus YJL129C, strain trk1, active compounds read low 0.953 | locus YJL134W, strain LCB3, active compounds read low 1 | locus YJL154C, strain vps35, active compounds read low 0.984 | locus YJL164C, strain tpk1, active compounds read low 0.95 | locus YJL166W, strain qcr8, active compounds read low 0.951 | locus YJL168C, strain set2, active compounds read low 0.996 | locus YJL187C, strain SWE1 (second series), active compounds read low 0.886 | locus YJR043C, strain POL32, active compounds read low 0.97 | locus YJR066W, strain TOR1, active compounds read low 0.942
active: locus YDR195W, strain ref2 0.845
